Screening results (PubChem BioAssay)
HP1b chromo inh – inhibitors of HP1-beta chromodomain binding to methylated histone tails; hit rate 0.56% among 390,000; AlphaScreen HP1-beta / biotin-H3K9me3 peptide binding; Potency, µM (top dose mostly 114 µM), without a hit: at the highest dose activity change, negative = inhibition, most hits filed as inhibitors; P83916; also: potency is read from the fitted curve at half-maximal effect; nearly all actives have a fitted effect of over 70% in size
Target sequence (P83916 whole entry, looked up): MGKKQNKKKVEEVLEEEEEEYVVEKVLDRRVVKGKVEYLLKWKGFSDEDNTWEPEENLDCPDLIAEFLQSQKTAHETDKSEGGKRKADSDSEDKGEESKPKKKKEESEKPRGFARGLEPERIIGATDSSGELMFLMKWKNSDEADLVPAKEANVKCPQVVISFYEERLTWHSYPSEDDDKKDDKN
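HP1-beta protein (50 nM final) preincubated 30 min at room temperature with biotinylated H3(1-18)K9me3 peptide (50 nM) in PBS pH 7.4, 0.01% Tween-20, then compound added for 30 min. AlphaScreen streptavidin donor/nickel chelate acceptor beads (10 ug/mL final), 30 min dark, luminescence read.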
L3MBTL1 block – blocks human L3MBTL1; Q9Y468; AlphaScreen L3MBTL1–H3K9me1 peptide binding; Potency, µM (highest dose often 57.1 µM), for inactives: at the highest dose activity, negative = inhibition, actives largely listed as inhibitors; hit rate 0.66% among 230,000; AID 485360; also: potency is read from the fitted curve at half-maximal effect; % is scaled to controls: 0 for no effect and ±100 for the full control effect; nearly all actives have a fitted effect of over 60% in size
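L3MBTL1 50 nM + b-AHA-H3(1-15)K9me1 75 nM, 30 min RT; compound added, 30 min RT; streptavidin donor/Ni-chelate acceptor beads 10 ug/mL each final, 30 min RT dark; AlphaScreen read.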
VDR inhibitor – inhibitors of human vitamin D receptor | P11473 | VDR-SRC2-3 peptide fluorescence polarization, 2 h | Potency, µM, for inactives: max response, negative = inhibition, actives largely listed as inhibitors | hit rate 0.93% among 400,000 | AID 504847; also: potency is read from the fitted curve at half-maximal effect; % is scaled to controls: 0 for no effect and ±100 for the full control effect
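Fluorescence polarization assay measuring small-molecule disruption of VDR binding to the coregulator peptide SRC2-3. Compounds were pin-transferred (23 nl) into the reagent mix and incubated 2 h at room temperature before reading.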
PLK1 PBD block – PLK1 (human) polo-box domain binding inhibition | P53350 | Plk1 PBD binding of FITC phosphopeptide, fluorescence polarization | Potency, µM, for the others: max response, negative = inhibition, most hits filed as inhibitors | hit rate 2.8% among 360,000 | AID 720504; also: potency is read from the fitted curve at half-maximal effect; series mostly up to about 57 µM; % is scaled to controls: 0 for no effect and ±100 for the full control effect; nearly all actives have a fitted effect of over 65% in size
BAZ2B block – inhibitors of human BAZ2B bromodomain; AlphaScreen BAZ2B-H3K14Ac peptide displacement; Potency, µM (top dose mostly 114 µM), for inactives: at the highest dose activity change, negative = inhibition, most hits filed as inhibitors; hit rate 4.4% among 360,000; also: potency is read from the fitted curve at half-maximal effect; % is scaled to controls: 0 for no effect and ±100 for the full control effect; nearly all actives have a fitted effect of over 60% in size
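Inhibition is scored as reduced AlphaScreen emission. The BAZ2B/b-H3(5-23)K14Ac complex (50 nM each) in PBS pH 7.4, 0.01% Tween-20 meets compound (up to 110 uM) for 30 min at RT before bead addition.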
JMJD2A Tudor inh – JMJD2A Tudor domain (human) inhibition | O75164 | AlphaScreen JMJD2A-Tudor / H3K4me3 peptide binding | Potency, µM (series often up to 114 µM), inactives show at the highest dose activity change, negative = inhibition, usual class: inhibitors | hit rate 4.4% among 390,000 | AID 504339; also: potency is read from the fitted curve at half-maximal effect; % is scaled to controls: 0 for no effect and ±100 for the full control effect; nearly all actives have a fitted effect of over 50% in size
JMJD2E inh – confirmation of inhibitors of human JMJD2E demethylase; shares compounds with JMJD2A Tudor inh; Recombinant JMJD2E, FDH-coupled NADH fluorescence (FDH is formaldehyde dehydrogenase); Potency, µM (titrated, usually from 56.8 µM), inactives show at the highest dose activity change, negative = inhibition, hits mostly inhibitors; hit rate 93% among 140; AID 2677
FDH inh – counter-screen for JMJD2E inhibitors: Pseudomonas putida formaldehyde dehydrogenase; FDH enzyme assay, NADH fluorescence kinetic; shares compounds with JMJD2A Tudor inh; Potency, µM (doses to about 56.7 µM), for the others: at the highest dose activity, negative = inhibition, actives largely listed as inhibitors; hit rate 10% among 140; AID 2680
G9a confirm – confirmation of human histone methyltransferase G9a inhibitors; shares compounds with JMJD2A Tudor inh; G9a H3K9 monomethylation, AlphaScreen, 2 h; Potency, µM, hits mostly inhibitors; hit rate 89% among 370; AID 588344; also: potency is read from the fitted curve at half-maximal effect; nearly all actives have a fitted effect of over 65% in size
Target sequence (Q96KQ7 913-1193 limits assumed): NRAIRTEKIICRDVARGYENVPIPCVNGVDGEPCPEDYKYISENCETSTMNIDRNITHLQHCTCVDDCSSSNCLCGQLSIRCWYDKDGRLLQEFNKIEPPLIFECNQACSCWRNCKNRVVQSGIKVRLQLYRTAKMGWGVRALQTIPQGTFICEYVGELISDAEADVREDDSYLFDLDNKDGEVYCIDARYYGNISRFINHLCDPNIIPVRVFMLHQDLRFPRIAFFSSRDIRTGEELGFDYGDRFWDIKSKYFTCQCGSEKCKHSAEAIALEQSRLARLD
VDR inh confirm – inhibits human vitamin D receptor, primary hit validation. AID 602199. shares compounds with VDR inhibitor. VDR-coactivator inhibition assay, qHTS confirmation. hit rate 89% among 840. Potency, µM, usual class: inhibitors; also: potency is read from the fitted curve at half-maximal effect
VDR FP fluor – VDR (human) coactivator binding inhibition, fluorescein polarization; shares compounds with VDR inhibitor; VDR-coactivator binding, fluorescein fluorescence polarization; Potency, µM (titrated, usually from 57.1 µM), inactives show at the highest dose activity change, negative = inhibition, hits mostly inhibitors; hit rate 48% among 840; also: potency is read from the fitted curve at half-maximal effect
VDR bla reporter – inhibits human VDR in beta-lactamase reporter cells; VDR beta-lactamase reporter cells, FRET ratio; cells co-treated with VDR agonist LG190178; Potency, µM (highest dose often 46.1 µM), for inactives: at the highest dose activity change, negative = inhibition, usual class: inhibitors; shares compounds with VDR inhibitor; hit rate 23% among 840; also: potency is read from the fitted curve at half-maximal effect; % is scaled to controls: 0 for no effect and ±100 for the full control effect
VDR cytotox – cytotoxic in counter-screen for VDR inhibitors | cytotoxicity counter-screen, cell viability, qHTS | hit rate 18% among 840 | Potency, µM (top dose mostly 48.3 µM), without a hit: at the highest dose activity change, negative = cytotoxicity, actives largely listed as cytotoxic | shares compounds with VDR inhibitor;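 also: potency is read from the fitted curve at half-maximal effect; plate controls were DMSO for no effect and high-concentration cycloheximide for full effect; nearly all actives have a fitted effect of over 75% in size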
The depositor's hits bear a star; ? = inconclusive; · = no result shown; [ ] = another dose, or the depositor's remark. Shown are actives, neighbours in structure and some others; about 6.9% of the full set was active somewhere. Calls follow the shape of the dose curve; as a rule, active = well fitted curve in the direction sought with a large enough effect; inconclusive = small, poorly fitted or top-dose-only effect, or another doubt; inactive = no such curve, though single readings can be large; an effect the other way counts as inactive or inconclusive.

SMILES	HP1b chromo inh	L3MBTL1 block	VDR inhibitor	PLK1 PBD block	BAZ2B block	JMJD2A Tudor inh	G9a confirm	others
CN(C)c1ccc(NC(=O)CCCc2ccccc2)cc1	?	0%[11.4 µM]	-15%	-5%	45µM*	?	2.5*
O=C(Nc1ccc(Cl)c(C(F)(F)F)c1)C(Cc1ccccc1)NS(=O)(=O)c1cccc2nsnc12 (stereo not drawn)	24%	·	-8%	·	·	-13%	·
CC1CCN(S(=O)(=O)c2ccc(C(=O)Nc3nnc(-c4ccncc4)o3)cc2)CC1	35%	·	-15%	-9%	·	-25%	·
CC(C)OCc1ccc(C(=O)N2CCN(S(=O)(=O)c3ccc(Br)s3)CC2)cc1	58%	1%	3%	2%	-5%	0%	45*
Cc1cccc(NC(=O)c2c(NC(=O)c3ccccc3)sc3c2CCCC3)c1	-7%	·	79µM*	·	56µM*	79µM*	2*
Cc1ccc(CNc2ccc(N3CCOCC3)cc2)s1	?	·	10%	-5%	45µM*	50µM*	10*
CC(=O)c1cccc(NC(=O)c2ccc3nc(Cc4ccccc4)oc3c2)c1	7%[57 µM]	·	-2%	·	-4%	-24%	·
CCCn1c(CNc2ccccc2O)nc2ccccc21	-7%	·	-11%	-12%	?	?	11*
Oc1ccc(NCc2ccccc2OCc2ccccc2)cc1	?	?	50µM*	0%	28µM*	56µM*	5.8*	VDR inh confirm=14*;VDR FP fluor=14µM*;VDR bla reporter=6%;VDR cytotox=?
O=C(Cc1ccc([N+](=O)[O-])cc1)N1N=C2CCCCC2C1(O)C(F)(F)F (stereo not drawn)	2%	57%	10%	-9%	-7%	-21%	·
Cc1cccc(CSc2nc(-c3cccc(C)c3)nc3c2Cc2c(CO)cnc(C)c2O3)c1	26%	·	9%	·	-22%	-14%	·
CCn1c(CNC(=O)c2ccc(OC)cc2)nnc1SCC(=O)Nc1ccccc1	23%	·	-5%	·	-6%	-15%	·
COc1ccc(Cl)cc1NC(=O)c1c(NCc2cccnc2)sc2c1CCCC2	0%	·	?	·	?	?	1.8*
COC(=O)c1cc(NCc2ccc3c(c2)OCO3)ccc1N1CCOCC1	-9%	·	2%	-11%	?	?	13*
Cc1ccc(NC(=O)CNc2ccc(OC(C)C)cc2)cc1	-14%	·	-2%	-7%	50µM*	?	7.9*
COc1ccc(CN2CCc3c([nH]c4ccccc34)C2)cc1Br	-23%	-4%	1%	-10%	14µM*	20µM*	5*
Cc1nc(C(=O)N(C)C)nn1-c1ccc(Cl)cc1Cl	3%	12%	3%	-8%	8%	-13%	·
CCS(=O)(=O)c1ccc(O)c(NC(=O)/C=C/c2ccc(Cl)cc2)c1	10%	·	-1%	-12%	-17%	-32%	·
COc1ccccc1C1=NNC(=Nc2cccc(S(=O)(=O)N(C)C)c2)SC1	?	?	?	-19%	?	-21%	·	VDR inh confirm=?;VDR FP fluor=?;VDR bla reporter=2%;VDR cytotox=?
O=C(O)CCC(=O)Nc1ccc(N2CCCCCC2)cc1	7%	-7%[11.4 µM]	?	-7%	?	-35%	0.71*
O=C(Nc1ccc(N2CCCC2)cc1)c1ccc(Br)o1	-2%	-23%	-3%	-2%	?	?	0.71*
c1ccc(CSC2=NCCCN2)cc1	32%	·	-11%	-2%	5%	-4%	·
O=C(O)c1ccc2c(c1)ncn2-c1ccc(F)c(F)c1	22%	·	-8%	·	-11%	-7%	·
Clc1cccc(-n2ncc3c(N4CCCCC4)ncnc32)c1	133%	·	6%	·	110%	54%	·
CCc1ccc2c(c1)CCCN2C(=O)c1ccccc1C(=O)O	25%	·	14%	-7%	56µM*	?	?
SMILES	HP1b chromo inh	L3MBTL1 block	VDR inhibitor	PLK1 PBD block	BAZ2B block	JMJD2A Tudor inh	G9a confirm	others
CCn1cc(C(=O)NCc2ccc(Cl)cc2)c(=O)c2cc(S(=O)(=O)N(C)C3CCCCC3)ccc21	8%	·	10%	·	·	-22%	·
CCOc1cc(CN2CCN(S(=O)(=O)c3ccc(C)cc3)CC2)ccc1OC	?	·	-5%	·	50µM*	25µM*	32*
COc1ccc(N2CCN(c3nc(NC(C)(C)C)nc(N4CCCCC4)n3)CC2)cc1	?	-28%	1%	1%	3.2µM*	?	13*
C#CCOCCOCCOCCNc1nc(N2CCN(C(=O)[C@H]([C@@H](C)CC)n3cc(CCCCN)nn3)CC2)nc(N2CCN(C(=O)[C@H](CCCCN)n3cc(CCC(=O)O)nn3)CC2)n1	28%	4%	-3%	6%	-22%	5%	·
Cc1ccc(CNC(=O)Cn2cc3c(n2)-c2c(oc(C(=O)N4CCOCC4)c2C)CC3)cc1	33%	·	11%	·	?	-12%	·
CN1CCC(N(C)CC(=O)Nc2cccc(Oc3ccccc3)c2)CC1	-18%	·	-7%	-2%	50µM*	6.3µM*	?
CN1C(=O)C2C3c4ccccc4C(c4ccccc43)[C@@H]2C1=O (stereo partly drawn)	21%	·	-8%	2%	4%	-9%	·
CCOC(=O)N1CCN(C(=O)Cc2ccc(Cl)cc2)CC1	35%	1%	-9%	-5%	4%	3%	·
